An excerpt weighted towards active compounds, which were near 1.5% of everything screened.
VCAM1 TNFa inh: reduces TNF alpha induced VCAM1 expression in HUVEC | actives 0.48% (n = 95,000) | HUVEC TNFa-induced VCAM-1 immunofluorescence, high-content imaging | inhibition, % at 2 µM;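 active = inhibition above the batch mean plus 3 SD, with images confirmed as a hit by eye, cut at about 37% in these data; inconclusive = inhibition above that limit but hit not confirmed in images; inactive = inhibition not above that limit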
IL1B NFkB inh: blocks IL-1B driven NFkB nuclear translocation in HUVEC cells. HUVEC IL-1B NFkB p65 nuclear translocation imaging. inhibition, % at 2 µM. actives 0.43% (n = 94,000). AID 796;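 active = inhibition above about 30% together with a positive call from visual inspection of the well image, limit read from the data; inconclusive = inhibition above a set limit but visual check negative; inactive = inhibition not above a set limit, visual check negative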;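 also: nuclear over cytoplasmic p65 intensity ratio measured by imaging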
TNFa cytotox: HUVEC cytotoxicity counter-screen, TNF alpha stimulated; cell count reduction, % at 2 µM; actives 0.17% (n = 93,000); HUVEC TNFalpha-stimulated, Hoechst cell count, imaging;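 active = cell count reduction exceeding the screen mean by over 5 SD, scaled to untreated wells per plate, cut at about 78% in these data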;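 also: cells counted after 24 h of TNF alpha exposure following the 1 h pretreatment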
IL1B cytotox: toxic to HUVEC cells under IL-1B stimulation. HUVEC cell count loss, Hoechst imaging, IL-1B stimulated. cell count reduction, % at 2 µM. actives 0.41% (n = 94,000). AID 845;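 active = cell count reduction more than 3 SD above the screen-wide mean, cut at about 70% in these data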
IL1B NFkB pot: enhances IL-1B driven NFkB nuclear translocation; HUVEC IL-1B NFkB p65 nuclear translocation imaging; activation, % at 2 µM; actives 0.3% (n = 94,000);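 active = activation above 40%, about the mean plus 3 SD, also judged a hit on visual image review; inconclusive = activation above 40% but not a hit on visual review; inactive = activation not above 40% and no visual hit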;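 also: percent activation is computed from the nuclear over cytoplasmic p65 intensity ratio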
Each line names hits and unclear results; the compound was inactive in the other large screens.

Cc1cc(C(F)(F)F)nc(SCC(=O)NC2=NC(=O)C(C)S2)n1 (stereo not drawn)	none
COc1ccc(CCn2c(SCC(=O)Nc3cc(C)on3)nc3ccccc3c2=O)cc1OC	TNFa cytotox 87
Cc1cnc(NC(=O)COc2ccccc2)s1	none
Cc1ccc2c(C(=O)CN3CCN(C4CCCCC4)CC3)c(C)[nH]c2c1	IL1B cytotox 92
CN1C(=O)C2(NCCc3c2[nH]c2ccccc32)c2ccccc21 (stereo not drawn)	VCAM1 TNFa inh 53 (no result: TNFa cytotox)
COc1ccc(NS(=O)(=O)c2cc(C)ccc2NC(=O)c2cc(C)oc2C)cc1	VCAM1 TNFa inh 44
CCCOC(=O)CSC1=C(C#N)C(c2ccccc2OC)C(C#N)C(=O)N1 (stereo not drawn)	VCAM1 TNFa inh 92, TNFa cytotox 83
CCOC(=O)CSC1=C(C#N)C(c2ccccc2OCC)C(C#N)C(=O)N1 (stereo not drawn)	none
CN1Cc2cc(C(=O)c3cc(Cl)cc(CSc4ncccn4)c3O)cnc2NC1=O	VCAM1 TNFa inh 95.9
CCC(=O)OCc1c(C(F)(F)F)nn(C)c1Sc1ccc(F)cc1	none
NC(=O)COC(=O)CCCc1c[nH]c2ccccc12	VCAM1 TNFa inh 94, TNFa cytotox 79
COc1ccccc1CC(=O)Nc1ccc(-c2noc(COc3ccc(Br)cc3)n2)cc1	IL1B NFkB pot 50
COc1ccccc1/C=c1\sc2nc(-c3ccccc3OC)nn2c1=O	IL1B NFkB pot 52
COc1ccc(-c2cc(C(=O)Nc3cc(C)n(Cc4ccc(Cl)cc4)n3)no2)cc1OC	VCAM1 TNFa inh 52
CCSc1nnc([C@H](Cc2ccccc2)NC(=O)OC(C)(C)C)o1	none
Cc1ccc(C2C(=O)N(C3CCCC3)CC(=O)N2CC2COc3ccccc3O2)cc1 (stereo not drawn)	none
COc1ccccc1NC(=S)NNC(=O)c1cc(C)n(C)n1	none
COc1ccc(C2SCC(=O)N2CCCN(C)C)cc1 (stereo not drawn)	none
CCCN1C(=O)CC(C(=O)OC)=C1C	none
O=C1Nc2ccc(S(=O)(=O)N3CCCC3)c3cccc1c23	none
Cc1ccccc1CS(=O)(=O)c1nnc([C@H](Cc2ccccc2)NC(=O)OC(C)(C)C)o1	VCAM1 TNFa inh 74.9
CCOC(=O)N1CCC(c2cc(=O)n3[nH]cc(C(=O)OC)c3n2)CC1	none
CCOC(=O)c1ccccc1NC(=O)CSc1nnc(Cc2cccn2C)n1-c1ccc(C)cc1	none (no result: IL1B NFkB inh, IL1B cytotox, IL1B NFkB pot)
O=C(O)c1cc(S(=O)(=O)NCc2ccco2)c(Cl)cc1Cl	none
O=C(NCN1CCCCC1)c1cnccn1	IL1B cytotox 90
CCOCCc1nnc(NC(=O)COC)s1	IL1B cytotox 84
COc1ccc2c(c1)CCc1c(C(=O)N3CC4(C)CC3CC(C)(C)C4)noc1-2 (stereo not drawn)	VCAM1 TNFa inh 90.6
Cc1ccc(S(=O)(=O)N2Cc3ccccc3CC2C(=O)Nc2cc(C)on2)cc1 (stereo not drawn)	none
O=C1Nc2ccc(S(=O)(=O)N3CCOCC3)c3cccc1c23	VCAM1 TNFa inh 89.2
CCOC(=O)c1c2ccc(OCC(=O)N/N=C/c3ccc(Cl)cc3)cc2n2ccccc12	none
CC(C)Oc1ccccc1C1CC(=O)Nc2cc3c(cc21)OCO3 (stereo not drawn)	VCAM1 TNFa inh 85
O=[N+]([O-])c1ccc(Sc2nc3ccccc3o2)c([N+](=O)[O-])c1	VCAM1 TNFa inh 73
O=C1CC(N2CCN(c3cccc(C(F)(F)F)c3)CC2)C(=O)N1c1ccc(F)cc1 (stereo not drawn)	none
CC(NCc1ccccc1)C1COc2ccccc2O1 (stereo not drawn)	IL1B NFkB pot 49.1
CCCOc1ccccc1C1CC(=O)Nc2cc3c(cc21)OCCO3 (stereo not drawn)	VCAM1 TNFa inh 51
CCOCCCNC(=O)CCCOc1ccccc1	none
COc1ccc(C(CCc2ccc(C)o2)NC(=O)Nc2ccc(OC)cc2OC)cc1 (stereo not drawn)	none
N=c1c2c(-c3ccccc3)c(-c3ccccc3)n(Cc3ccccc3)c2ncn1CCCn1ccnc1	VCAM1 TNFa inh 73
O=C(NCN1CCCCC1)c1cccnc1	none
CN(C)c1nc(N(C)C)nc(N(C#N)CCOc2ccccc2)n1	VCAM1 TNFa inh 97
O=C(CCC1CCCCC1)Nc1c2c(nn1-c1ccc(F)cc1)CS(=O)C2 (stereo not drawn)	IL1B cytotox 76
